Each structure is given as a SMILES string. Activity calls are given as the source filed them. No stated cut-off is given here; in the data, active means fold change mostly below about -2 (no sharp cut-off); inactive means mostly above about -1.8.

This assay in a line: TERT promoter activity modulators, primary screen, cell-based, luciferase reporter, human (AID 1259240). The conditions noted are these: A2780 TERT promoter luciferase reporter, 16 h; at 20 µM, fold versus average of vehicle-only wells. Background: In a reporter assay the amount or activity of a reporter protein is the signal.
Regarding `CN(Cc1ccccc1)C(=O)C1CCCN(S(=O)(=O)c2ccc3c(c2)oc(=O)n3C)C1` (stereo not given), the fold change is -1.14 (inactive). Still for that read-out and setting: the result for `COC(=O)c1sc2ccccc2c1N` reads 1.26 (inactive); that for `CCOC(=O)Cn1c(=O)oc2cc(S(=O)(=O)NC3CCN(C(=O)OCC)CC3)ccc21`, 1.58 (inactive). Same read-out and setting: next, `COCCCN1CN=C(Nc2nc(C)c3ccc(C)cc3n2)NC1`: -1.94 (inactive); `Cc1cccc(NC(=O)C2CCCN(S(=O)(=O)c3cnc[nH]3)C2)n1` (stereo not given): -2.48 (active); `CN1C(=O)C2ON(c3ccc(Cl)cc3)C(c3cccs3)C2C1=O` (stereo not given): -1.37 (inactive).

As for `COc1ccc2c(c1)NC(=O)C2(O)C(F)(F)F` (stereo not given), the fold change is 2.17 (active). Same read-out and setting: next, `CCOC(=O)C1CCN(c2c(NCCN(C)C)c(=O)c2=O)CC1`: 1.32 (inactive); `O=C(CSc1ncnc2ccccc12)N1CCCc2ccccc21`: -1.11 (inactive); `O=C(CC1C(=O)N(c2cccc(Cl)c2)C(=O)N1Cc1cccs1)Nc1ccccc1` (stereo not given): 1.26 (inactive). Turning to `COc1ccc2nc(C)c(C(=O)OCCN(C)C)cc2c1`, the fold change is 1.5 (inactive). Turning to `Cc1ccc(-n2c(C)cc(/C=C3/SC(=S)N(CC(=O)O)C3=O)c2C)cc1`, the fold change was -5.22 (active). The same measure, in the same setting: next, `CCOC(=O)Cn1c(=O)oc2cc(S(=O)(=O)NCc3ccccn3)ccc21`: 1.36 (inactive).

As for `CCN(CC)CCNc1nc2c(c(=O)[nH]c(=O)n2C)n1Cc1cccc(C)c1`, the fold change was -1.42 (inactive).

Take `Cc1cc(=O)n2[nH]c(NC(=O)c3cccs3)nc2n1`: the fold change is -1.29 (inactive). Same read-out and setting: next, `Cc1c(C(=O)N2CCOCC2)sc2nc3n(c(=O)c12)N=C(c1ccc(Cl)cc1)CS3`: 1.21 (inactive); `O=C1Nc2ccccc2/C1=C\c1cn(CC(=O)N2CCCC2)c2ccccc12`: 1.66 (inactive). The same measure, in the same setting: next, `O=C(O)c1cc(S(=O)(=O)O)cc(Nc2c3ccccc3nc3ccccc23)c1O`: -1.04 (inactive); `CC1CCCC(NC(=O)CN(C)S(=O)(=O)c2ccc3c(c2)CCC(=O)N3)C1C` (stereo not given): -1.68 (inactive). Consider `O=C(CC(=O)Nc1ccccn1)Nc1ccc2nc3n(c(=O)c2c1)CCCCC3`, for which the fold change is -1.11 (inactive).

Turning to `O=C(OCCCN=C1NS(=O)(=O)c2ccccc21)c1cccs1`, the compound was classed as active. For `Cc1nnc2ccc(N3CCC(C(N)=O)(N4CCCCC4)CC3)nn12`, the fold change is -1.03 (inactive).

Turning to `FC(F)(F)c1cccc2c1[nH]c1nc3ccccc3nc12`, the fold change was -1.1 (inactive). The same measure, in the same setting: the result for `O=C1c2cccnc2C(=O)N1CNc1ccc(Cl)cc1` reads 1.07 (inactive); that for `COc1ccc(-c2nc3s/c(=C\c4ccccc4)c(=O)n3n2)cc1OC`, 1.68 (inactive). The same measure, in the same setting: next, `CCN1CCN(C(=O)c2cc3c(=O)[nH]c4ccccc4c3n2C)CC1`: 1.05 (inactive). Still for that read-out and setting: next, `CCN1C(=O)C(O)(CC(=O)c2ccc(Br)s2)c2ccccc21` (stereo not given): -1.03 (inactive); `COCCN1C(=O)C(=O)/C(=C(\O)c2ccc(OC)cc2)C12C(=O)N(C)c1ccccc12` (stereo not given): -1.95 (inactive).

Regarding `Cc1ccc2[nH]cc(S(=O)(=O)c3ccc(F)cc3)c(=O)c2c1`, the fold change is -1.06 (inactive). `COc1ccccc1Nc1nc(N)nc(CSc2ncccn2)n1`: the fold change is -1.15 (inactive). Still for that read-out and setting: the result for `COc1cc(OC)c(-c2nc(-c3ccc(C)cc3)no2)cc1OC` reads 1.55 (inactive); that for `CCC(CC)c1nnc(NC(=O)Cn2cnc3c2c(=O)n(C)c(=O)n3C)s1`, -1.36 (inactive). On the same count and under the same terms, next, `COc1ccc2oc(=O)c(S(=O)(=O)c3ccc(C(C)C)cc3)cc2c1`: 1.21 (inactive).

For the compound `S=c1nc(-c2ccccc2)n(CCCn2ccnc2)c2c1CCCC2`, the fold change is 1.02 (inactive). Still for that read-out and setting: next, `COc1ccc(OC(C)c2nc(-c3ccc(C)cc3)no2)cc1` (stereo not given): -1.29 (inactive); `C=CCn1c(=N)n(CC(=O)C(C)(C)C)c2ccccc21`: -1.1 (inactive); `O=C(CC1(O)C(=O)N(CCc2ccccc2)c2ccc(Cl)cc21)c1ccc(F)cc1` (stereo not given): -1.87 (inactive). Still for that read-out and setting: the result for `CCOC(=O)N1CCC(Nc2c(NC3CCCCC3C)c(=O)c2=O)CC1` (stereo not given) reads -1.05 (inactive); that for `COc1ccc2cc3c(N)nn(C(=O)CCS(=O)(=O)c4ccccc4)c3nc2c1`, -1.33 (inactive); that for `CC1CCC(NC(=O)Cn2c(=O)c(C(F)(F)F)nc3ccccc32)CC1` (stereo not given), -1.07 (inactive).

Values taken from PubChem BioAssay AID1259240 (Keith Lab, Institute of Cancer Science, University of …, 2017).
